# From article PMC7862700, “An all-to-all approach to the identification of sequence-specific readers for epigenetic DNA modifications on cytosine”
# How the values were obtained:
# Experiment in all cases: DAPPL (digital affinity profiling via proximity ligation, sequencing); 10 mM Tris-HCl pH 7.5, 50 mM NaCl, 1 mM DTT, 4% glycerol, room temperature, 30 min; GST-TFs on glutathione beads, 16-mer random dsDNA library, 0.1% formaldehyde crosslink after washing; high values mean tight binding
# [1] = molecular target: T1, FEV (Homo sapiens, UniProt Q99581 1-238); conditions: protein: recombinant; tags: N-terminal GST; dsDNA, one strand shown
# T1 sequence: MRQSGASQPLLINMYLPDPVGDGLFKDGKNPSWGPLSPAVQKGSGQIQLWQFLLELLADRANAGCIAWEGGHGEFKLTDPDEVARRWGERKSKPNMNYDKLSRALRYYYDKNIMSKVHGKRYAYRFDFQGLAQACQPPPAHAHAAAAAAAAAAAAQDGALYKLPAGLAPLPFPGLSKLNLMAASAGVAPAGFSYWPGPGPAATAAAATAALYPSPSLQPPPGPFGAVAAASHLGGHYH
# Procedure, shortened: (§1)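 The binding signal reported is, for every hexamer, its read frequency for a factor over its read frequency for the tag-only sample. Reads came from pools of yeast-expressed, GST-fused human transcription factors on glutathione beads, barcoded with DNA and mixed with that sample, which were incubated with 200 nmole of a random double-stranded 16-mer DNA library in Tris/NaCl/DTT/glycerol buffer at room temperature for 30 min. After washing, the pools were crosslinked with 0.1% formaldehyde, proximity-ligated with BsaI/T4 ligase for 1 h at 37 °C, PCR-amplified and sequenced on an Illumina NextSeq500.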
# [2] = molecular target: ETV5 (Homo sapiens, UniProt P41161 1-510); conditions: protein: recombinant; tags: N-terminal GST; dsDNA, one strand shown
# Procedure, shortened: as §1
# [3] = molecular target: HSF1 (Homo sapiens, UniProt Q00613 1-529); conditions: protein: recombinant; tags: N-terminal GST; chain copies: 3; dsDNA, one strand shown
# Procedure, shortened: as §1
# [4] = molecular target: T2, SPIC (Homo sapiens, UniProt Q8N5J4 1-248); conditions: protein: recombinant; tags: N-terminal GST; dsDNA, one strand shown
# T2 sequence: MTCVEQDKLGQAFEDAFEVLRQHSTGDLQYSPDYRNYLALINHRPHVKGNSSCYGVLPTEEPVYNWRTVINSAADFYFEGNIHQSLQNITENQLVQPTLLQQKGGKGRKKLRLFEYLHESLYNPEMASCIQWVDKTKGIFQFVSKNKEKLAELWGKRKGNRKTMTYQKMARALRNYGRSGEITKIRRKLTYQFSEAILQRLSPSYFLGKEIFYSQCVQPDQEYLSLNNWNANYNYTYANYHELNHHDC
# Procedure, shortened: as §1
# [5] = molecular target: ELF4 (Homo sapiens, UniProt Q99607 1-663); conditions: protein: recombinant; tags: N-terminal GST; dsDNA, one strand shown
# Procedure, shortened: as §1
# [6] = molecular target: T3, ELK4 (Homo sapiens, UniProt P28324-2 1-405); conditions: protein: recombinant; tags: N-terminal GST; dsDNA, one strand shown
# T3 sequence: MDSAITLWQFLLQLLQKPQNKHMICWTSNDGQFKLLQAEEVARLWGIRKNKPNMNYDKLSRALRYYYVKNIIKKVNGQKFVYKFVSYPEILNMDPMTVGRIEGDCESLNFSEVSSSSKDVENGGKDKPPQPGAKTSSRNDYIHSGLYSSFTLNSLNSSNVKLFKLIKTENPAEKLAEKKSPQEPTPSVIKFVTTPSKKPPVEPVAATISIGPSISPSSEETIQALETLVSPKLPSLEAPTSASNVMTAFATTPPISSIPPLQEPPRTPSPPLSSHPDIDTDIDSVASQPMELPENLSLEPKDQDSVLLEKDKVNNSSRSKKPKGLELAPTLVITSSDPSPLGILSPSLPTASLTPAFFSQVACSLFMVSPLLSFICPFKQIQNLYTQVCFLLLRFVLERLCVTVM
# Procedure, shortened: as §1
# [7] = molecular target: T4, ETV2 (Homo sapiens, UniProt O00321 1-342); conditions: protein: recombinant; tags: N-terminal GST; dsDNA, one strand shown
# T4 sequence: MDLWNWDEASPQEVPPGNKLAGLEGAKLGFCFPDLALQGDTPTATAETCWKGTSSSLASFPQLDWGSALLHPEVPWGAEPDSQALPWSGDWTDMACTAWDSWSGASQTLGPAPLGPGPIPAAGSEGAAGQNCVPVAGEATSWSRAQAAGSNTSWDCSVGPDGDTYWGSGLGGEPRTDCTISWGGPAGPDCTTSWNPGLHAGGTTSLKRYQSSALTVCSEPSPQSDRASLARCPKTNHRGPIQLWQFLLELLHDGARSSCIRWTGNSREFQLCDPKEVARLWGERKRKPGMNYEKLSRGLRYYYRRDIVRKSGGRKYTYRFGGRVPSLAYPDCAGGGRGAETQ
# Procedure, shortened: as §1
# [8] = molecular target: T5, ELF3 (Homo sapiens, UniProt P78545 1-371); conditions: protein: recombinant; tags: N-terminal GST; dsDNA, one strand shown
# T5 sequence: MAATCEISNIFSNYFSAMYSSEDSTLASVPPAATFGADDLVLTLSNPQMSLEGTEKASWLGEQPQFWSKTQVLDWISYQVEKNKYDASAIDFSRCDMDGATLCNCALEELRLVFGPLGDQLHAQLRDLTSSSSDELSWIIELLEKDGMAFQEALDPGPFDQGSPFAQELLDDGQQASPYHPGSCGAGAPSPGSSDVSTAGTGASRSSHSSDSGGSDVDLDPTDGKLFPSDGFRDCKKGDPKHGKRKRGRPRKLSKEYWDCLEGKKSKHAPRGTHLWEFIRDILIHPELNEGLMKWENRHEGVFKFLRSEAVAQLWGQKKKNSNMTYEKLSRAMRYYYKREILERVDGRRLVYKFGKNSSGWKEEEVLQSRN
# Procedure, shortened: as §1
# [9] = molecular target: CRX (Homo sapiens, UniProt O43186 1-299); conditions: protein: recombinant; tags: N-terminal GST; dsDNA, one strand shown
# Procedure, shortened: as §1
# [10] = molecular target: ETV1 (Homo sapiens, UniProt P50549 1-477); conditions: protein: recombinant; tags: N-terminal GST; dsDNA, one strand shown
# Procedure, shortened: as §1
# [11] = molecular target: T6, ERF (Homo sapiens, UniProt P50548 1-548); conditions: protein: recombinant; tags: N-terminal GST; dsDNA, one strand shown
# T6 sequence: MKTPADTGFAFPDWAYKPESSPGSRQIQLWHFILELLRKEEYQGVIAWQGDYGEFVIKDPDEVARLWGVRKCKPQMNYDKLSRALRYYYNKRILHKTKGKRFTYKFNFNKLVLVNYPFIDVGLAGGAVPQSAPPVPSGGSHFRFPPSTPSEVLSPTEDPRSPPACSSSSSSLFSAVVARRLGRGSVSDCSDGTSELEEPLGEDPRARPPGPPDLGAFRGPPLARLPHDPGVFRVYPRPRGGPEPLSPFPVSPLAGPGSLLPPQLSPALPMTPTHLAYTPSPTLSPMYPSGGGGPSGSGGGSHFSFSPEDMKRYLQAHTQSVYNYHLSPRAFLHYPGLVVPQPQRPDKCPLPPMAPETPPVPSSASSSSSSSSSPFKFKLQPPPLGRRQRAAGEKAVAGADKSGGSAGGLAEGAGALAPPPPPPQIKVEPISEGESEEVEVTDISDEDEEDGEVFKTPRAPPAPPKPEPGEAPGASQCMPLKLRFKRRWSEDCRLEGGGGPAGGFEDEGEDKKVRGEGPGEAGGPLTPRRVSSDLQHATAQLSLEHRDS
# Procedure, shortened: as §1
# [12] = molecular target: T7, ETV3L (Homo sapiens, UniProt Q6ZN32 1-361); conditions: protein: recombinant; tags: N-terminal GST; dsDNA, one strand shown
# T7 sequence: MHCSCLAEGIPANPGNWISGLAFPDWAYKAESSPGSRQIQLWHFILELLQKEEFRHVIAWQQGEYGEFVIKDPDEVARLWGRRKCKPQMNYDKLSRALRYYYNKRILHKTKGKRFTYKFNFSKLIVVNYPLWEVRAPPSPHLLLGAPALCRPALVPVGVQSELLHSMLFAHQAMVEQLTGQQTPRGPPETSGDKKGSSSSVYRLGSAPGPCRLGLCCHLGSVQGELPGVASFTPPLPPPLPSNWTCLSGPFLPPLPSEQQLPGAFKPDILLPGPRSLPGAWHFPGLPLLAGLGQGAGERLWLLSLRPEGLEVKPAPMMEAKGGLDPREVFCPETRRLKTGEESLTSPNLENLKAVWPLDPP
# Procedure, shortened: as §1
# [13] = molecular target: T8, ETS2 (Homo sapiens, UniProt P15036 1-469); conditions: protein: recombinant; tags: N-terminal GST; dsDNA, one strand shown
# T8 sequence: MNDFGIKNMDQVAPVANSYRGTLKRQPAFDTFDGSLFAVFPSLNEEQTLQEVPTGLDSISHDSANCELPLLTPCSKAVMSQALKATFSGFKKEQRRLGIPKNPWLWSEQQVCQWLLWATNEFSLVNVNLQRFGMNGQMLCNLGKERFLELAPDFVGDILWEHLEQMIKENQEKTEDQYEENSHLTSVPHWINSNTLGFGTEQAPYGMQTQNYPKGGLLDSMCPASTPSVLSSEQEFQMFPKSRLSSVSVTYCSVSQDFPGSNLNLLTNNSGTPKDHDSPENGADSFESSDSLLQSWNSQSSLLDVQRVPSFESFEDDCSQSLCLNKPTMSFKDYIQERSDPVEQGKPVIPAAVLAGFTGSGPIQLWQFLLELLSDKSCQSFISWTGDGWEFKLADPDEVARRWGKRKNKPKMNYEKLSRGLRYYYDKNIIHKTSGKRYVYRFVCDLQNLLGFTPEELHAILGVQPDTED
# Procedure, shortened: as §1
# [14] = molecular target: T9, SPDEF (Homo sapiens, UniProt O95238 1-335); conditions: protein: recombinant; tags: N-terminal GST; dsDNA, one strand shown
# T9 sequence: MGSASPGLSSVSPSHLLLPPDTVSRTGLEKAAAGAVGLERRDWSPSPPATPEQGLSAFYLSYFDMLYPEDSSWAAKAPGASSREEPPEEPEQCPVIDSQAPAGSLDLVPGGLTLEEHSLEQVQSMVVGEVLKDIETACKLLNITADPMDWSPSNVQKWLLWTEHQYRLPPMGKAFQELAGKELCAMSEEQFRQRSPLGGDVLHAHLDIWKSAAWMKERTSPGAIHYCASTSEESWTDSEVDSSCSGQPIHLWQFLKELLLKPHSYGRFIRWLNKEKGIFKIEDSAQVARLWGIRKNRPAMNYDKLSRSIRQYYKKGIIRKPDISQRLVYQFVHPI
# Procedure, shortened: as §1
# [15] = molecular target: T10, ETV7 (Homo sapiens, UniProt Q9Y603 1-341); conditions: protein: recombinant; tags: N-terminal GST; dsDNA, one strand shown
# T10 sequence: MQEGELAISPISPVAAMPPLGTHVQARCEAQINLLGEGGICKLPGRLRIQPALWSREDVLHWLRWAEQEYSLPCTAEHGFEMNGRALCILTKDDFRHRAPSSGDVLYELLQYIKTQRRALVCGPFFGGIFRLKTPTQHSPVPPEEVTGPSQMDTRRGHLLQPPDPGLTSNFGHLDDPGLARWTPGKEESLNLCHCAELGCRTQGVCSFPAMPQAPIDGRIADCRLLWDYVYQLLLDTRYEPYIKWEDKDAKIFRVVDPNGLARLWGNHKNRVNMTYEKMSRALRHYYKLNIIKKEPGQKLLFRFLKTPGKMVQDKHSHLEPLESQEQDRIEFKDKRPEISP
# Procedure, shortened: as §1
# [16] = molecular target: T11, ELF5 (Homo sapiens, UniProt Q9UKW6-2 1-255); conditions: protein: recombinant; tags: N-terminal GST; dsDNA, one strand shown
# T11 sequence: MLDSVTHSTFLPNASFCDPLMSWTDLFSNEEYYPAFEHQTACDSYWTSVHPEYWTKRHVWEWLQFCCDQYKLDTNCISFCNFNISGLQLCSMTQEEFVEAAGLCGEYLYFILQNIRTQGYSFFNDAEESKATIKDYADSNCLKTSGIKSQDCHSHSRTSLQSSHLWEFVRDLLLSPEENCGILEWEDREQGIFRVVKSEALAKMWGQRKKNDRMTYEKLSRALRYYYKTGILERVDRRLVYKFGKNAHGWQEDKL
# Procedure, shortened: as §1
# [17] = molecular target: T12, ETV3 (Homo sapiens, UniProt P41162-2 1-143); conditions: protein: recombinant; tags: N-terminal GST; dsDNA, one strand shown
# T12 sequence: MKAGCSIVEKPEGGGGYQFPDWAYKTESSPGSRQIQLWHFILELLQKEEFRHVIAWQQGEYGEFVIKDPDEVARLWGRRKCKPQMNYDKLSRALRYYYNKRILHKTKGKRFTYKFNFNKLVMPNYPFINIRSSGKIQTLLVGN
# Procedure, shortened: as §1
# [18] = molecular target: ETV6 (Homo sapiens, UniProt P41212 1-452); conditions: protein: recombinant; tags: N-terminal GST; dsDNA, one strand shown
# Procedure, shortened: as §1
# Chain of ELF4 (Q99607 whole entry): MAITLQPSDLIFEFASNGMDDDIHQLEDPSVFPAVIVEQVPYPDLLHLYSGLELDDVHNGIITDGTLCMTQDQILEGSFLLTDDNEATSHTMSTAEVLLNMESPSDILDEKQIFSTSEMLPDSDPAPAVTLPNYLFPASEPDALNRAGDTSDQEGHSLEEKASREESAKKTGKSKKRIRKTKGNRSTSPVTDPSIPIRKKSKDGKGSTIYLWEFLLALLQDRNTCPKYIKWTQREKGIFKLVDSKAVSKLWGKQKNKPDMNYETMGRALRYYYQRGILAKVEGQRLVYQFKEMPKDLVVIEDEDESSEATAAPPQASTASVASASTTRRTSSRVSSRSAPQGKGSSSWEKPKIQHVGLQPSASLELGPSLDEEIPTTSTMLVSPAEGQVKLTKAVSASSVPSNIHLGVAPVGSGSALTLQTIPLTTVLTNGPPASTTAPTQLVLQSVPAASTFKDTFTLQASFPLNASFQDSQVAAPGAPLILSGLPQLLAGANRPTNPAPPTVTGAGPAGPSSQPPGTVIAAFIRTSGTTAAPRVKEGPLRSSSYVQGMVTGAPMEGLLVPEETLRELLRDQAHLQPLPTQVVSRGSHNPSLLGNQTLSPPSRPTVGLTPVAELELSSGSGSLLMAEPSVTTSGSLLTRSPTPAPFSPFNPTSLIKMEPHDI
# Chain of HSF1 (Q00613 whole entry): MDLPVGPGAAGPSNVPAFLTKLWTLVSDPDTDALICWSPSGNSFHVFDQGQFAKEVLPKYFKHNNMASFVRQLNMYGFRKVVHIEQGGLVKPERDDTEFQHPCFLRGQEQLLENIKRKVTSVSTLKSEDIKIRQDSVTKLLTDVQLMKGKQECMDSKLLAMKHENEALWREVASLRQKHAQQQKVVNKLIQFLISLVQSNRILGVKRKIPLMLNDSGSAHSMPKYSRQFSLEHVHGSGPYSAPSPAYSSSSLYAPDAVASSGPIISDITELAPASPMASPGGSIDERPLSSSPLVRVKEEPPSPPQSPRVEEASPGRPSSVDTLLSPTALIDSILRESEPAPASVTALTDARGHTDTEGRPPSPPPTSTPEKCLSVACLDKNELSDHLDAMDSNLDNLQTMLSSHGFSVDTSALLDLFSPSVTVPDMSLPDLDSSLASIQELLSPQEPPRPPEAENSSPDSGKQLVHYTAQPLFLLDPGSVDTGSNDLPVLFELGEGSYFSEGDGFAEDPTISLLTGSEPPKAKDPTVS
# Chain of ETV1 (P50549 whole entry): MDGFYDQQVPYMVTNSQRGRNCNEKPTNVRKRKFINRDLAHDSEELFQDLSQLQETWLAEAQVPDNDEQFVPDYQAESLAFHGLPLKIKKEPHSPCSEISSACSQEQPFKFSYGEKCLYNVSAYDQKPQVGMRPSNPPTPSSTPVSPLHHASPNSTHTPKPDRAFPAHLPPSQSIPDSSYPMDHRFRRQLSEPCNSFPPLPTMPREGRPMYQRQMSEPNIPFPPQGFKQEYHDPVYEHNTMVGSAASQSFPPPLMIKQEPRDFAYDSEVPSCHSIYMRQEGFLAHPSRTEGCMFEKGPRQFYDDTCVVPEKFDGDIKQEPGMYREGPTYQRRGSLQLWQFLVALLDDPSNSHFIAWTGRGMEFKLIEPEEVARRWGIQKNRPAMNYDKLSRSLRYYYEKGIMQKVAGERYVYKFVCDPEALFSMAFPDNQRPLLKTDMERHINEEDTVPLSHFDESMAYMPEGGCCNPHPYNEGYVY
# Chain of ETV5 (P41161 whole entry): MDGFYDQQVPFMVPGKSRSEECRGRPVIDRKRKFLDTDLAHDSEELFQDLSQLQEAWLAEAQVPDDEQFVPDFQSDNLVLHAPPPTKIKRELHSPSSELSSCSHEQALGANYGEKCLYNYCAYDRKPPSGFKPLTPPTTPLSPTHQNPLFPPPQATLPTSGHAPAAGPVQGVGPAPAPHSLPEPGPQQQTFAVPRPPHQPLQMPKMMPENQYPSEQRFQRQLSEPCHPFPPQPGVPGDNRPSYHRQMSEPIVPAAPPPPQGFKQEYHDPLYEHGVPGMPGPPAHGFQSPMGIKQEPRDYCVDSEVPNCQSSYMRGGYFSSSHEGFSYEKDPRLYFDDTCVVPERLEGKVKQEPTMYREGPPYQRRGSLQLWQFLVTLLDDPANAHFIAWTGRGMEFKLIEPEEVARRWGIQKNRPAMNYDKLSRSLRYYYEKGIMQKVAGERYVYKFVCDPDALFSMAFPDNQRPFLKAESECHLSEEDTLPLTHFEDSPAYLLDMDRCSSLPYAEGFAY
# Chain of CRX (O43186 whole entry): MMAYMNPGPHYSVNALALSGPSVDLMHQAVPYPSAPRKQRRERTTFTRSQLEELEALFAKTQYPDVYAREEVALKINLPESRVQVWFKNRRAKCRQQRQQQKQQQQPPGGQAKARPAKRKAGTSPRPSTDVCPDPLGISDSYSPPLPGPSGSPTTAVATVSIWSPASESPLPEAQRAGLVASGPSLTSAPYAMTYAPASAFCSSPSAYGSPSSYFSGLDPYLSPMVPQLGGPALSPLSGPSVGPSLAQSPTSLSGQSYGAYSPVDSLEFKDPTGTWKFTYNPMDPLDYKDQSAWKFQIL
# Chain of ETV6 (P41212 whole entry): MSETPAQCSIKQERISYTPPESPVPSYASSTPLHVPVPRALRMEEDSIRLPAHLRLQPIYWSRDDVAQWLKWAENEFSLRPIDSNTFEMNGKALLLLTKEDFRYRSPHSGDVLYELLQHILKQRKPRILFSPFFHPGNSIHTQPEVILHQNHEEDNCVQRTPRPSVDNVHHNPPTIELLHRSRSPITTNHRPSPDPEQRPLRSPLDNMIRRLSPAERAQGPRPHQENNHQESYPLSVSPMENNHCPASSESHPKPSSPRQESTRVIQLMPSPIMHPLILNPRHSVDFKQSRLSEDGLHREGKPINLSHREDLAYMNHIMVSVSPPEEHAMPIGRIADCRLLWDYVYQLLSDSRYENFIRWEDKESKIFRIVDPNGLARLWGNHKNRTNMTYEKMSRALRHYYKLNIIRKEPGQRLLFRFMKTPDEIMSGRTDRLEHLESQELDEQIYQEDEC
sequence,measurement,setting,value
TGCTAA,binding signal,[1],"1.29 fold enrichment (6-mer frequency, TF over GST control)"
same,binding signal,[2],"1.29 fold enrichment (6-mer frequency, TF over GST control)"
same,binding signal,[3],"1.32 fold enrichment (6-mer frequency, TF over GST control)"
same,binding signal,[4],"1.26 fold enrichment (6-mer frequency, TF over GST control)"
same,binding signal,[5],"1.28 fold enrichment (6-mer frequency, TF over GST control)"
same,binding signal,[6],"1.42 fold enrichment (6-mer frequency, TF over GST control)"
same,binding signal,[7],"1.24 fold enrichment (6-mer frequency, TF over GST control)"
same,binding signal,[8],"1.15 fold enrichment (6-mer frequency, TF over GST control)"
same,binding signal,[9],"1.8 fold enrichment (6-mer frequency, TF over GST control)"
same,binding signal,[10],"1.39 fold enrichment (6-mer frequency, TF over GST control)"
same,binding signal,[11],"1.13 fold enrichment (6-mer frequency, TF over GST control)"
same,binding signal,[12],"1.25 fold enrichment (6-mer frequency, TF over GST control)"
same,binding signal,[13],"1.34 fold enrichment (6-mer frequency, TF over GST control)"
same,binding signal,[14],"1.32 fold enrichment (6-mer frequency, TF over GST control)"
same,binding signal,[15],"1.28 fold enrichment (6-mer frequency, TF over GST control)"
same,binding signal,[16],"1.25 fold enrichment (6-mer frequency, TF over GST control)"
same,binding signal,[17],"1.22 fold enrichment (6-mer frequency, TF over GST control)"
same,binding signal,[18],"1.29 fold enrichment (6-mer frequency, TF over GST control)"
